Assay outcomes from PubChem.
A selection: hits, their analogues and other compounds. The true share with any hit is near 7.3%.
NPC1 prom act: qHTS Assay for NPC1 Promoter Activators; 320,000 tested, 2.4% active; Huh7 NPC1 promoter luciferase reporter, 24 h; Potency, µM (titrated, usually from 9.22 µM), inactives show at the top dose activation, most hits filed as activators; also: % of control where 0% means no effect; nearly all actives have a fitted effect of over 60% in size
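In 1536-well qHTS, Huh7 cells harboring an NPC1 promoter–luciferase construct received compound for 24 h; activation was quantified by luminescence following luciferase reagent addition.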
ELG1 genotoxic: qHTS screen for small molecules that induce genotoxicity in human embryonic kidney (HEK293T) cells expressing luciferase-tagged ELG1 | Potency, µM (doses to about 46 µM), without a hit: at the top dose activity change, positive = activation, usual class: activators | 330,000 tested, 1.3% active | HEK293T ELG1-luciferase reporter, luminescence, 16 h; also: % of control where 0% means no effect; nearly all actives have a fitted effect of over 60% in size
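16 hr compound incubation (37 °C, 5% CO2) of HEK293T cells carrying luciferase-tagged ELG1; luciferase then measured by ONE-Glo luminescence after 30 min at RT.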
Rab9 promoter act: qHTS Assay for Rab9 Promoter Activators. Huh7 Rab9 promoter-luciferase reporter, luminescence, 24 h. Potency, µM (highest dose often 9.22 µM), for the others: at the highest dose activation, negative = inhibition, actives largely listed as activators. 320,000 tested, 2.8% active. AID 485297, 2010; also: % of control where 0% means no effect; nearly all actives have a fitted effect of over 60% in size
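Luminescence read-out: Huh7 cells stably expressing Rab9-luciferase, treated 24 h with compound at 37 °C, then lysed with luciferase reagent for 10 min at ambient before reading.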
SMN2 splice enh: qHTS Assay for Enhancers of SMN2 Splice Variant Expression; AID 1458, 2008; 210,000 tested, 2.8% active; HEK293 SMN2-luciferase splicing reporter, luminescence, 30-36 h; Potency, µM (highest dose often 46.1 µM), for the others: at the highest dose activity change, positive = activation, most hits filed as activators; also: % of control where 0% means no effect; nearly all actives have a fitted effect of over 55% in size
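HEK293 cells carry an SMN2 […]–luciferase reporter in which exon 7 inclusion puts luciferase in frame. Cells were plated 10-12 h before compound addition, then incubated 30-36 h at 37C. ONE-Glo luminescence was read; sodium butyrate at 4.5 mM final served as control.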
FLuc counter: qHTS profiling assay for firefly luciferase inhibitor/activator using purifed enzyme and Km concentrations of substrates (counterscreen for miR-21 project); Luciferin 4-monooxygenase (Photinus pyralis), P08659; purified FLuc, Km substrates, luminescence inhibition; Potency, µM (doses to about 57.5 µM), for inactives: top-dose activity change, negative = inhibition, actives largely listed as inhibitors; 360,000 tested, 6.9% active;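 also: plate controls were vehicle for no effect and reference inhibitor for full effect; nearly all actives have a fitted effect of over 55% in size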
Target sequence (P08659 whole entry, looked up): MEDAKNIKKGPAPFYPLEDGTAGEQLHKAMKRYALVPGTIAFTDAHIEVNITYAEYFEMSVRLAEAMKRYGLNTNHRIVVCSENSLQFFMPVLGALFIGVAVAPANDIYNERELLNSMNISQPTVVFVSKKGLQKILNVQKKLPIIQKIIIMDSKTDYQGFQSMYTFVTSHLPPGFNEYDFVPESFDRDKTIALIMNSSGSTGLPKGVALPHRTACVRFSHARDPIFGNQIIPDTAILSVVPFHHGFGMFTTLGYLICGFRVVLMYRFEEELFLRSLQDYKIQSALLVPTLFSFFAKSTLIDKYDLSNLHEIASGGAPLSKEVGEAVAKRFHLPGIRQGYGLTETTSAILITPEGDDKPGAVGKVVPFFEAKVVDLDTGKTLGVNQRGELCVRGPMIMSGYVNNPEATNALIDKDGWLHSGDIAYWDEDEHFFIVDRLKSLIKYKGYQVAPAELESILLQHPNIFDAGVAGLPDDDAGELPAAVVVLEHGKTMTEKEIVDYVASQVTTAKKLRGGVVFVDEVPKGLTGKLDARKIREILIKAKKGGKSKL
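Purified P. pyralis luciferase, 10 nM final, with Km-level 10 uM D-luciferin and 10 uM ATP in 50 mM Tris acetate pH 7.5, 10 mM Mg acetate, 0.01% Tween-20, 0.05% BSA; 6-point qHTS titration about 60 µM downward; luminescence read.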
KinaseGlo FLuc: Counterscreen for Luciferase (Kinase-Glo TM) Inhibition | Luciferin 4-monooxygenase (Photuris pensylvanica), Q27757 | Kinase-Glo luciferase, ATP luminescence, 8 min | Potency, µM (top dose mostly 38.3 µM), for the others: at the highest dose activity change, negative = inhibition, most hits filed as inhibitors | 200,000 tested, 0.28% active; also: % is scaled to controls: 0 for no effect and ±100 for the full control effect; nearly all actives have a fitted effect of over 60% in size
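Recombinant Kinase-Glo luciferase, 10 uM ATP (linear range), luciferin; imidazole pH 7.2 / KCl / MgCl2 / Tween / BSA buffer; 8 min RT; luminescence.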
* = called active by the depositor; ? = inconclusive; · = not tested or not shown; [ ] = remark or other dose. Calls follow the shape of the dose curve; as a rule, active = well fitted curve in the direction sought with a large enough effect; inconclusive = small, poorly fitted or top-dose-only effect, or another doubt; inactive = no such curve, though single readings can be large; an effect the other way counts as inactive or inconclusive. Potency is read from the fitted curve at half-maximal effect.

SMILES	NPC1 prom act	ELG1 genotoxic	Rab9 promoter act	SMN2 splice enh	FLuc counter	KinaseGlo FLuc
O=C(CCc1ccccc1)Nc1ccc(NC(=O)c2ccco2)cc1	16.7%	?	17.3%	8.3%	-18.0%	0.0%
CC(=O)Nc1ccc(NC(=S)NC(=O)C2CC2)cc1	14.1%	?	25.7%	·	-14.6%	·
COc1ccc(OCC(=O)N/N=C/c2ccncc2)cc1	-3.3%	0.9%	11.7%	4.6%	-13.2%	-4.6%
COc1ccc(NC(=O)c2ccccc2NC(=O)CSc2ccccc2)cc1	?	17.2%	?	·	-4.7%	·
Cc1ccc(OCC(=O)N2CCc3ccccc32)cc1	2.82µM*	16.4µM*	3.55µM*	14.1µM*	2.69µM*	-8.2%
Nc1nonc1-c1nc2ccccc2[nH]1	-1.4%	-0.2%	-3.2%	?	-4.7%	-0.7%
Cc1cc(NC(=O)c2cc(-c3ccc(Br)cc3)on2)nn1Cc1ccc(Cl)cc1	·	·	·	-9.8%	-4.9%	·
COC(=O)c1ccccc1NC(=O)c1ccc2c(c1)CCN2S(C)(=O)=O	·	·	·	-3.1%	-13.3%	·
COc1cc(C=O)ccc1OCCSc1ccc(C)cc1	12.0%	16.4µM*	8.0%	13.7%	?	-0.1%
CC1CCCN(S(=O)(=O)c2ccc3c(c2)CCN3C(=O)CCC(=O)O)C1 (stereo unspecified)	·	·	·	-9.1%	4.8%	·
CC(C)(C)c1ccc(C(=O)N2CCCC(c3nc4c(nnn4Cc4cccc(F)c4)c(=O)[nH]3)C2)cc1 (stereo unspecified)	·	·	·	11.4%	-15.2%	·
O=C(CSc1nnc(CCCOc2ccc(Cl)cc2Cl)o1)Nc1ccc(C(=O)O)cc1	0.7%	4.0%	-5.7%	8.7%	5.36µM*	2.1%
CC(C)(C)OC(=O)N1CCC(c2c(C(=O)NCCN3CCCC3)cnn2-c2ccc(Cl)cc2)CC1	·	·	·	·	1.2%	·
Cc1ccc(NC(=O)N2CCCC(c3ccccc3)C2)cc1 (stereo unspecified)	2.5%	1.8%	22.5%	·	12µM*	·
COc1ccc(-c2nc(-c3ccc(Br)cc3)no2)c(OC)c1	·	·	·	7.08µM*	1.2µM*	-0.9%
COC(=O)C1CCN(c2csc3ccc(C)cc3c2=O)CC1	·	·	·	·	6.01µM*	·
COc1ccc(Cl)cc1C(=O)Nc1ccc2nc3n(c(=O)c2c1)CCCC3	-0.9%	-1.9%	6.0%	·	-13.5%	·
Cc1ccc(/C=N/NC(=O)c2cc(-c3ccccc3)nc3ccccc23)o1	-17.4%	0.6%	-1.5%	·	12µM*	·
Cc1nn(-c2ccc3ccccc3c2)c(=O)c2ccccc12	2.4%	?	?	·	12µM*	-9.5%
COc1cc(/C=N/NC(=O)c2cc(-c3ccccc3)nc3ccccc23)ccc1O	0.3%	-5.6%	-3.4%	·	10.7µM*	·
Cc1cc(C)nc(Sc2ncnc3c2oc2ccccc23)n1	-2.7%	-8.8%	13.3%	-11.1%	?	-2.4%
CC(C)(C)c1csc(N/N=C/c2cccnc2)n1	?	?	3.16µM*	?	12µM*	0.5%
CC(=O)c1c(C)[nH]c(C(=O)Nc2cccc(S(=O)(=O)N3CCOCC3)c2)c1C	-2.3%	?	1.0%	8.91µM*	-3.1%	7.0%
CCc1ccc(-c2nc(CCl)cs2)cc1	?	?	?	·	3.79µM*	·
CCS(=O)(=O)c1cccc(C(=O)N2CCN(c3nc4c(C)ccc(Cl)c4s3)CC2)c1	·	·	·	·	-15.0%	·
SMILES	NPC1 prom act	ELG1 genotoxic	Rab9 promoter act	SMN2 splice enh	FLuc counter	KinaseGlo FLuc
COc1ccc(N2CCN(c3cnc4ccccc4n3)CC2)cc1	?	?	?	?	13.5µM*	2.5%
COc1ccc(S(N)(=O)=O)cc1C(=O)OCCCOC(=O)c1cc(S(N)(=O)=O)ccc1OC	-14.6%	7.3µM*	-16.4%	·	-1.7%	·
CC(C)N=C1NN=C(c2cccs2)CS1	3.16µM*	?	0.794µM*	11.2µM*	23.9µM*	?
CCc1nn(CC(=O)Nc2c(C)cc(C)cc2C)c(=O)c2cc3sccc3n12	·	·	·	1.7%	-10.9%	·
COC(=O)C1=C(C)NC(C)=C([N+](=O)[O-])[C@@H]1c1ccccc1C(F)(F)F	·	·	·	·	·	0.7%[39.9 µM]
CN1CCN(C(=O)c2ccc(COc3ccc(C(C)(C)C)cc3)o2)CC1	?	6.1%	?	?	8.49µM*	-0.1%
Cc1nn(-c2ccccc2)c(C)c1/C=N/NC(=O)c1cc(-c2ccccc2)n[nH]1	-7.0%	-15.5%	-18.4%	3.9%	?	-0.2%
Cc1ccc(NC(=O)c2ccc(C)cc2)cc1	0.447µM*	?	0.251µM*	·	0.849µM*	·
Oc1cc(-c2ccc(N3CCCCC3)nc2)cc2cccnc12	9.6%	18.3µM*	4.1%	·	?	·
CCOc1ccc(Nc2nc(-c3cccnc3)cs2)cc1	2.24µM*	?	2.24µM*	·	?	·
C#C[C@]1(OC(C)=O)CC[C@H]2[C@@H]3CCC4=CC(=O)CC[C@@H]4[C@H]3CC[C@@]21C	·	·	·	·	·	-0.8%[39.9 µM]
Cc1cc2nc(-c3ccc(SCC(=O)N4CCOCC4)nc3)[nH]c2cc1C	?	2.0%	3.55µM*	?	0.675µM*	?
CC1(C)N=C(N)N=C(N)N1c1cccc(OCc2cccc(N)c2)c1	·	·	·	-3.8%[9.22 µM]	·	-5.6%[7.66 µM]
CCOC(=O)c1cc2c(nc1NC(=S)Nc1ccccc1)CC(C)(C)OC2	4.0%	2.7%	-0.9%	-1.4%	-0.7%	1.3%
O=C(c1csnn1)N1CCC2(CCCN(c3cccc(-c4ccccc4)c3)C2)CC1	·	·	·	2.8%	·	2.2%
CC(C)(C)C(=O)O/N=C(\N)c1ccc(Br)cc1	1.2%	0.4%	-5.5%	·	21.3µM*	·
CC(C)NC(=O)CCc1nnc(Cc2cccc(C(F)(F)F)c2)o1	?	?	?	·	15.1µM*	·
COc1ccc(S(=O)(=O)N2CCCCC2)cc1NC(=O)CSc1ncnc2ccccc12	-9.8%	-6.1%	-46.7%	-45.1%	8.49µM*	0.2%
